# ± gives the standard deviation.
# System: EfPiwi piRISC loaded with L1MC piRNA (26 nt)
# Assay: pre-steady-state target cleavage rate (min^-1); auxiliary factor: none (no Gtsf1); guide: L1MC piRNA 5'p-UAACUAAAUACUAUGCAAGCUGUAGG; higher = faster piRNA-guided slicing of the target
# Outline: (§1)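 With or without 500 nM GTSF1 partner protein, 1 nM active affinity-purified piRISC carrying one synthetic guide was mixed with 0.1 nM transcribed, DNA-blocked target RNA library in HEPES–potassium acetate buffer at 33 °C for 0–8 or 0–960 min. Uncleaved targets were sequenced and normalised to depth and to weakly complementary targets, three trials were pooled, and k3 was capped at 0.0001 min^-1. The pre-steady-state cleavage rate came from a burst-and-steady-state fit.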
row,Sequence,pre-steady-state target cleavage rate
1,UCCUGGAUCAGCUUGGAUAGUAUUUACAAA,< 0.0001
2,UCCUGGAUGUCGAACGUUAGUAUUUAGUUU [g2:g13:cont:t1U],< 0.0001
3,UCCUGGAUGUCGAACGAUAGUAUUUAGAAA [g4:g14:cont:t1A],< 0.0001
4,UCCUGGAUGUCGAUGCAUAGGAUUUAGUUA,< 0.0001
5,UCCUGGAUGUCCUUGCAUUCAAUUUAGUAA,< 0.0001
6,UCCUGGUACAGGAAGCAUAGUAUUUAGAAA,< 0.0001
7,UCCUGGAUGUCGAACGUAUCUGAUUUAGUUA,< 0.0001
8,UCCUGGAUGUCGUUGCAUGUAUUUAGUUA,< 0.0001
9,UCCUGGAACAGCUUCCAUAGUAUUUACUUA,< 0.0001
10,UCCUGGAUGUCGAACGUUCGUAUUUAGUUA,< 0.0001
11,UCCUGGAUGUCGAACCAUAGUAGUUUAGUUA,< 0.0001
12,UCCUGCUACAGCUUGCAUACAUAAAUCAAA [g12:g25:cont:t1A],< 0.0001
13,UCCUGGAUGUCGAACGAUAAUAUUUAGUUA,< 0.0001
14,UCCUGGAUGUCGAUGCAAGUAUUUAGUUA,< 0.0001
15,UCCUGGAUGUCGAACGUAUGUUAUUAGUUA,< 0.0001
16,UCCUGGAUGUCGAACGAUAGUAUUUAGUUU [g2:g14:cont:t1U],< 0.0001
17,UCCUGGAUGUCGAACGUAAGAUUUAGUUA,< 0.0001
18,UCCUGGAUGUCGAAGCAUAGUUUUUAGAUA,< 0.0001
19,UCCUGGAUGUCGUUGCAUAGUAUUUAUUA,< 0.0001
20,UCCUGGAUGUCGAACGUAUCUAUCUUAGUUA,< 0.0001
21,UCCUGGAUGUCGAACGUUAGUAUUUAGAUUA,< 0.0001
22,UCCUGGAUGUCGAUGCAGUAGUAUUUAGUUA,< 0.0001
23,UCCUGGUACAGCUUGCAUAGUAUAUACUUA,< 0.0001
24,UCCUGGAUGUCGAAGCUUAGUAUUUAGUAA,< 0.0001
25,UCCUGGUACAGCUUGCAAUCAUAAAUCAAA [g14:g24:cont:t1A],< 0.0001
26,UCCUGGAUGUCGAAGCAAAGUAUUUAGAUA,< 0.0001
27,UCCUGGAUCAGCUUCGUUAGUAUUUUCAAA,< 0.0001
28,UCCUGGAUGUCGAACCAUUGUAUUUAGUUA,< 0.0001
29,UCCUGGAUGUCGAUCCAUAGUAAUUAGUUA,< 0.0001
30,UCCUGGAUGAGCUUGCAUCAGUAUUUAGUUA,< 0.0001

# System: EfPiwi piRISC loaded with piRNA #1 (26 nt)
# Assay: pre-steady-state target cleavage rate (min^-1); auxiliary factor: 500 nM Ephydatia muelleri Gtsf1; guide: piRNA #1 5'p-UGAGGUAGUAGGUUGUAUAGUAUCCA; MIWI and MILI are mouse PIWI proteins and EfPiwi is from a freshwater sponge; tags in brackets are library labels; higher = faster piRNA-guided slicing of the target
# Outline: as §1
row,Sequence,pre-steady-state target cleavage rate
1,GGAGAGGAUACUAUACAACCUACAACCACA,0.00436 ± 0.0017
2,GGAGACCAUACUAUACAACCUAGUACGUCA,0.00483 ± 0.0024
3,GGAGACCUAUGUAUACAACCUACAUGCUCA,< 0.0001
4,GGAGACCACACUAUACAACCUACUACCUCA,0.0344 ± 0.015
5,GGAGUGGAUACUAUACAACCUACUUCCACA,0.00294 ± 0.0024
6,GGAGUGGAUACUAUACAACCUGACUACCUCA,0.00415 ± 0.002
7,GGAGACGUUACUAUACAAGCUACUACCUCA,0.00435 ± 0.002
8,GGAGAGGAUACUAUACAACCUACUAGGAGA [g6:g25:cont:t1A],0.00363 ± 0.0023
9,GGAGAGGAAACUAUACAACCUACUACCUGA,0.0041 ± 0.0024
10,GGAGUGGAUACUAUACAACCUAGUAGCUCA,0.00485 ± 0.0018

# Reference: the supplement of paper PMC10338343
